Compound activity (PubChem BioAssay)
Mdm2 MdmX PPI: inhibitors of human Mdm2-MdmX association, primary screen, cell-based, luminescence, split luciferase, SaOS-2, uHTS; Protein Mdm4 (Homo sapiens) + E3 ubiquitin-protein ligase Mdm2 (Homo sapiens), …; SaOS-2 split-luciferase Mdm2/MdmX complementation; inhibition, % at 8 µM; 330,000 compounds, 3% hits; AID 485346, 2010;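 active = inhibition of at least 50% at 8 µM in the primary screen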
tim10-1 inh: growth inhibitors of tim10-1 mutant yeast, primary screen, luminescence, uHTS. S. cerevisiae tim10-1 ts strain growth, BacTiter-Glo, 24 h. inhibition, % at 20 µM. 330,000 compounds, 2.2% hits;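 active = inhibition of at least 40%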;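 also: mutant grown at 25 °C; 0% = DMSO wells with yeast and 100% = wells holding no yeast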
tim23-1 inh: growth inhibitors of tim23-1 mutant yeast, primary screen, luminescence, uHTS. inhibition, % at 20 µM. S. cerevisiae tim23-1 growth, BacTiter-Glo luminescence, 24 h. 330,000 compounds, 1.3% hits;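 active = growth inhibition of the mutant yeast at or above 50%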;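 also: temperature-sensitive mutant grown at 25 °C; plate controls were DMSO-treated mutant yeast for no effect and medium wells lacking yeast for full effect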
TIM10 inh: growth inhibitors of isogenic TIM10 control yeast, primary screen, counter-screen for tim10-1 yeast inhibitor project, luminescence, uHTS; S. cerevisiae TIM10 strain growth, BacTiter-Glo luminescence, 24 h; inhibition, % at 10 µM; 330,000 compounds, 1.4% hits; AID 463195, 2010;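 active = inhibition of 40% or more at the single tested concentration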;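 also: wild-type TIM10 isogenic control strain grown at permissive 25 °C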
MPTP inh: mitochondrial permeability transition pore inhibitors, primary screen, biochemical, isolated mouse mitochondria, absorbance | Ca2+ swelling absorbance, 30 min | inhibition, % at 10 µM | 360,000 compounds, 1.4% hits;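 active = inhibition of 50% or more, scaled per plate between neutral and stimulator controls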;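 also: 0% = DMSO wells given calcium and 100% = 1 mM EGTA wells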
Mdm2 MdmX conf: Mdm2-MdmX complex disruptors, retested hits, confirmation, luminescence, single concentration | 10,000 compounds, 55% hits | Mdm2-MdmX binding, luminescent assay | shares compounds with Mdm2 MdmX PPI | inhibition, % at 8 µM; in the data active = inhibition above about 40%
FLuc counter: full-length luciferase signal inhibition, confirmation, counter-screen for Mdm2/MdmX interaction inhibitor project, cell-based, single concentration, SaOS-2; AID 504607, 2011; 6,200 compounds, 77% hits; SaOS-2 full-length luciferase counterscreen, luminescence; shares compounds with Mdm2 MdmX PPI; inhibition, % at 8 µM;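 active = mean inhibition at 8 µM reaching about 37%, which flags the compound as non-specific, limit read from the data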;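 also: p53-null SaOS-2 cells with luciferase driven by a doxycycline-inducible promoter; compound on cells about two nights before reading with doxycycline added after day one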
* marks the source's active call; other numbers are inactive results. A selection: hits, their analogues and other compounds. The true share with any hit is near 6.3%.

COc1ccc(OC)c(-c2csc(NC(=O)Cn3[nH]c(=O)c4ccccc4c3=O)n2)c1 was read as Mdm2 MdmX PPI 67*, tim10-1 inh 12, tim23-1 inh 13, TIM10 inh 1, MPTP inh 0, Mdm2 MdmX conf 83* and FLuc counter 50*.
Screening CCOc1ccc2c(c1)C(C)=CC(C)(C)N2S(=O)(=O)c1ccc(C)cc1 returned Mdm2 MdmX PPI 63*, tim10-1 inh 10, tim23-1 inh 18, TIM10 inh 23, MPTP inh 1, Mdm2 MdmX conf 61* and FLuc counter 121*.
`CCCCN(c1ccc(C(=O)OC)cc1)S(=O)(=O)c1ccccc1` gave Mdm2 MdmX PPI 62*, tim10-1 inh 12, tim23-1 inh -18, TIM10 inh 6, MPTP inh 0 and Mdm2 MdmX conf 2.
For O=C(O)c1cc(NC(=O)c2ccccc2F)cc(NC(=O)c2ccccc2F)c1 the results were Mdm2 MdmX PPI -11, tim10-1 inh -1, tim23-1 inh 12, TIM10 inh 5 and MPTP inh 5.
For CCCCN(C=O)c1c(CC)nc2c(OCC3CCCCC3)cccn12 the results were MPTP inh 2.
For O=C(NCc1cccc(Cl)c1)C1Cc2c(-c3ccccc3Oc3ccccc3)ccnc2O1 (centres undefined) the results were MPTP inh 2.
For COc1cccc(-c2cnc(C(O)c3ccc(C)cc3C)[nH]2)c1 (centres undefined) the results were MPTP inh 0.
CCCCC1CC2=C(C(=O)OC(C)(C)O2)C(c2ccc(F)cc2)O1 (centres undefined) was read as MPTP inh -1.
C[C@@H]1CN([C@H](C)CO)C(=O)CCCn2nncc2CO[C@@H]1CN(C)C(=O)NC1CCCCC1 was read as MPTP inh 0.
CN1CCN(C(=O)c2ccc(-c3cnn(C)c3)c3ccoc23)CC1 was read as MPTP inh 1.
For C=CCn1c(C)csc1=Nc1ccc(C(C)=O)cc1 the results were Mdm2 MdmX PPI -17, tim10-1 inh 18, tim23-1 inh 21, TIM10 inh -1 and MPTP inh 1.
Screening COc1cc(-c2nc3ccc4ccccc4c3c3c2CCC3)cc(OC)c1OC returned Mdm2 MdmX PPI 62*, tim10-1 inh 28, tim23-1 inh 4, TIM10 inh 18, MPTP inh 1, Mdm2 MdmX conf 57* and FLuc counter 57*.
COc1ccc(C(C)=O)cc1COc1ccc(F)cc1 was read as Mdm2 MdmX PPI -6, tim10-1 inh -10, tim23-1 inh 19, TIM10 inh 16 and MPTP inh -4.
Screening Clc1ccc(OCCCNCc2ccccc2)c(Br)c1 returned Mdm2 MdmX PPI 65*, tim10-1 inh 2, tim23-1 inh -11, TIM10 inh 2, MPTP inh -1 and Mdm2 MdmX conf 24.
CC(C)C[C@@H](CN1CCC[C@H]1CN1C(=O)C(=O)NC[C@@H]1Cc1ccccc1)N1C[C@H](Cc2ccc(O)cc2)N(CC2CCCCCC2)C(=O)C1=O was read as MPTP inh -6.
COc1ccc(OC)c2sc(NC(=O)CCS(=O)(=O)c3ccccc3)nc12 was read as Mdm2 MdmX PPI 98*, tim10-1 inh -1, tim23-1 inh 2, TIM10 inh -7, MPTP inh 2, Mdm2 MdmX conf 77* and FLuc counter 24.
`CCCOc1ccc(C(=O)NNC(=S)NC(=O)c2ccco2)cc1` gave Mdm2 MdmX PPI 51*, tim10-1 inh -7, tim23-1 inh -54, TIM10 inh -39, MPTP inh 20, Mdm2 MdmX conf 40 and FLuc counter 52*.
Screening COC(=O)[C@H]1C[C@H](OC(=O)NCc2ccccc2F)[C@@]2(O)CN(S(=O)(=O)c3ccc(C)cc3)CC2[C@H]1C(=O)OC (some centres undefined) returned MPTP inh -1.
Screening Cc1cccc(OCC(=O)NCC(=O)N/N=C/c2cc(Br)cc(Br)c2O)c1 returned Mdm2 MdmX PPI 56*, tim10-1 inh 21, tim23-1 inh 1, TIM10 inh 29, MPTP inh 0, Mdm2 MdmX conf 77* and FLuc counter 22.
O=C(Nc1ccc2c(c1)OCCO2)c1cc(-c2ccccn2)nc2ccc(Br)cc12 was read as Mdm2 MdmX PPI 74*, tim10-1 inh 8, tim23-1 inh -25, TIM10 inh -6, MPTP inh 0, Mdm2 MdmX conf 41* and FLuc counter 72*.
Screening COc1ccc(OC)c(NC(=O)C2(C)CCN2Cc2ccsc2)c1 (centres undefined) returned MPTP inh 0.
CCCS(=O)(=O)NC(=O)C1(C)CCCN(C(=O)/C=C/c2ccccc2)C1 (centres undefined) was read as MPTP inh 0.
`CCOC(=O)C1CCCN(C(=O)Cc2c(C(=O)O)[nH]c3ccccc23)C1` (centres undefined) gave Mdm2 MdmX PPI 13, tim10-1 inh 5, tim23-1 inh 7, TIM10 inh 6 and MPTP inh 0.
`CC1CCCC(C)N1CCCNC(=O)C1CCCN(S(=O)(=O)N2CCCCC2)C1` (centres undefined) gave MPTP inh 0.
Screening CC(C)=CCc1c(O)ccc(C2COc3c(CC=C(C)C)c(O)cc(O)c3C2=O)c1O (centres undefined) returned Mdm2 MdmX PPI 9, tim10-1 inh 18, tim23-1 inh 35, TIM10 inh 6 and MPTP inh 3.
Screening O=C(O)CCCCCCCCCCP(=O)(c1ccccc1)c1ccccc1 returned Mdm2 MdmX PPI -32, tim10-1 inh 5, tim23-1 inh 31, TIM10 inh 7 and MPTP inh 2.
COc1ccc(Nc2nc(C)nc3sc4c(c23)CCC4)cc1O was read as Mdm2 MdmX PPI 39, tim10-1 inh -13, tim23-1 inh 5, TIM10 inh -3 and MPTP inh 0.
For CC1=CC(=O)C(C(C)C)=C/C1=C(\c1cc(C(C)C)c(OP(=O)(O)O)cc1C)c1ccccc1C(=O)O the results were Mdm2 MdmX PPI 75*, tim10-1 inh 16, tim23-1 inh 3, TIM10 inh 21, MPTP inh 0, Mdm2 MdmX conf 68* and FLuc counter 50*.
Cc1ccc(C2(C)NC(=O)N(CC(=O)Nc3nc(-c4ccccn4)cs3)C2=O)cc1 (centres undefined) was read as Mdm2 MdmX PPI 59*, tim10-1 inh 18, tim23-1 inh -3, TIM10 inh 2, MPTP inh -1, Mdm2 MdmX conf 49* and FLuc counter 64*.
`CSc1ccc(S(=O)(=O)N2c3ccccc3CC2C)cc1` (centres undefined) gave Mdm2 MdmX PPI 53*, tim10-1 inh 16, tim23-1 inh 22, TIM10 inh -5, MPTP inh 1, Mdm2 MdmX conf 54* and FLuc counter 65*.
